Among the data in PubChem BioAssay are GFP response, % of DMSO values, retold here.

The structures appear in SMILES notation. Results filed as inconclusive are left out. Unmarked numbers belong to inactive results.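 Rule for the calls: active = GFP signal above the screen-wide mean plus 3 SD, that is over about 124.5% of the solvent control; inconclusive = no reading because the compound's own fluorescence disturbed strain identification; inactive = the rest.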

A short description of this experiment: yeast AGP1-GFP level changes, GLN3 branch – cell-based, multiplex flow cytometry, S. cerevisiae, primary screen (AID 1887).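 Note: AGP1-GFP fusion strain of S. cerevisiae within a five-strain barcoded multiplex.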 The conditions noted are these: 3 h, at 10 µM, hits give high values. In general terms: A flow cytometer gives signals particle by particle.
With `CN1C[C@H](CNC(=O)OCc2ccccc2)C[C@@H]2c3cccc4c3c(cn4C)C[C@H]21`, the GFP response, % of DMSO was 108%.

Take `C[N+]1(C)C2CCC1CC(OC(=O)C(CO)c1ccccc1)C2` (configuration not stated): the GFP response, % of DMSO is 105%.

`CCC1(c2ccccc2)C(=O)N(COC)C(=O)N(COC)C1=O`: the GFP response, % of DMSO is 112%.

Take `CCn1c(O)c(C(=O)CC2NCCc3ccccc32)c(=O)n(CC)c1=S` (configuration not stated): the GFP response, % of DMSO is 101%.

On to `NC(=O)CN1CCCC1=O`, for which the GFP response, % of DMSO was 91%.

Take `Cc1ccsc1C(=O)C1CCCN(Cc2cc3ccccc3o2)C1` (configuration not stated): the GFP response, % of DMSO is 102%.

`CN1C2CCC1CC(OC(=O)c1ccc(Cl)cc1)C2` (configuration not stated): the GFP response, % of DMSO is 108%.

Take `Cn1c(O)c(C=NCCc2c[nH]c3ccccc23)c(=O)n(C)c1=O`: the GFP response, % of DMSO is 110%.

In the case of `CC12CN3CC(C)(CN(C1)C3c1cccs1)C2=O` (configuration not stated), the GFP response, % of DMSO is 107%.

Turning to `[N-]=[N+]=CC(=O)OC[C@H](N)C(=O)O`, the GFP response, % of DMSO was 110%.

On to `COP(=O)(OC)C(O)C(Cl)(Cl)Cl` (configuration not stated), for which the GFP response, % of DMSO is 102%.

Consider `CC(C)[N+](C)(CCC(C(N)=O)(c1ccccc1)c1ccccc1)C(C)C`, for which the GFP response, % of DMSO is 106%.

Take `C[C@@]1(CO)[C@H](O)CC[C@@]2(C)[C@H]1CC[C@H]1C[C@@H]3C[C@@]12CC[C@]3(O)CO`: the GFP response, % of DMSO was 99.3%.

Regarding `O=C1CCCC2=C1C(c1cccnc1)Nc1ccccc1N2` (configuration not stated), the GFP response, % of DMSO is 107%.

As for `O=c1[nH]c(=S)n(-c2ccccc2)c(O)c1/C=N/N1CCCCC1c1cccnc1` (configuration not stated), the GFP response, % of DMSO is 93%.

As to `Clc1ccc(C2NCCc3[nH]cnc32)cc1` (configuration not stated), the GFP response, % of DMSO was 104%.

`Cc1ccc(-n2c(C)cc(/C=C3/C(=O)NC(=O)N(C)C3=O)c2C)cc1`: the GFP response, % of DMSO is 106%.
